From PubChem
Sampled rows, rich in hits. Any-hit rate of the full collection: about 8.7%.
JMJD2A Tudor: JMJD2A Tudor domain (human) inhibition | O75164 | AlphaScreen JMJD2A-Tudor / H3K4me3 peptide binding | Potency, µM (doses to about 114 µM), for the others: top-dose activity change, negative = inhibition, hits mostly inhibitors | 390,000 tested, 4.4% active; further: on the % scale 0 is the no-effect control and ±100 the full control effect; nearly all actives have a fitted effect of over 50% in size
Sfp inh: Sfp phosphopantetheinyl transferase inhibition | 310,000 tested, 3.5% active | Potency, µM, for inactives: largest response in the series, negative = inhibition, most hits filed as inhibitors | Q9F4F7 | Biochemical Sfp PPTase activity, qHTS;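 further: the enzyme is Sfp with the accession as filed and its product quenches rhodamine fluorescence; 0% = enzyme reaction without inhibitor and -100% = no enzyme wells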
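After 15 min at room temperature with compound, 15 nM Sfp received 5 uM rhodamine-CoA plus 12.5 uM BHQ-2-ybbR (50 mM Hepes pH 7.6, 10 mM MgCl2). Rate came from the fluorescence difference over 30 min, ex 525/em 598 nm.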
BAZ2B inh: blocks human BAZ2B. Potency, µM (doses to about 114 µM), inactives show at the top dose activity change, negative = inhibition, most hits filed as inhibitors. AID 504333. AlphaScreen BAZ2B-H3K14Ac peptide displacement. 360,000 tested, 4.4% active; further: on the % scale 0 is the no-effect control and ±100 the full control effect; nearly all actives have a fitted effect of over 60% in size
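BAZ2B 50 nM plus b-H3(5-23)K14Ac 50 nM, PBS pH 7.4/0.01% Tween-20, 30 min RT; compound added (max 110 uM), 30 min RT; streptavidin donor/Ni-chelate acceptor beads 10 ug/mL final, 20 min dark; AlphaScreen read.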
12-LOX inh: inhibitors of human 12S-lipoxygenase ALOX12; AID 1671190; 580,000 tested, 1.1% active; Potency, µM (doses to about 108 µM), without a hit: at the highest dose activity change, negative = inhibition, most hits filed as inhibitors; P18054; purified 12hLO, xylenol orange hydroperoxide absorbance; further: on the % scale 0 is the no-effect control and ±100 the full control effect
Target sequence (P18054 whole entry, looked up): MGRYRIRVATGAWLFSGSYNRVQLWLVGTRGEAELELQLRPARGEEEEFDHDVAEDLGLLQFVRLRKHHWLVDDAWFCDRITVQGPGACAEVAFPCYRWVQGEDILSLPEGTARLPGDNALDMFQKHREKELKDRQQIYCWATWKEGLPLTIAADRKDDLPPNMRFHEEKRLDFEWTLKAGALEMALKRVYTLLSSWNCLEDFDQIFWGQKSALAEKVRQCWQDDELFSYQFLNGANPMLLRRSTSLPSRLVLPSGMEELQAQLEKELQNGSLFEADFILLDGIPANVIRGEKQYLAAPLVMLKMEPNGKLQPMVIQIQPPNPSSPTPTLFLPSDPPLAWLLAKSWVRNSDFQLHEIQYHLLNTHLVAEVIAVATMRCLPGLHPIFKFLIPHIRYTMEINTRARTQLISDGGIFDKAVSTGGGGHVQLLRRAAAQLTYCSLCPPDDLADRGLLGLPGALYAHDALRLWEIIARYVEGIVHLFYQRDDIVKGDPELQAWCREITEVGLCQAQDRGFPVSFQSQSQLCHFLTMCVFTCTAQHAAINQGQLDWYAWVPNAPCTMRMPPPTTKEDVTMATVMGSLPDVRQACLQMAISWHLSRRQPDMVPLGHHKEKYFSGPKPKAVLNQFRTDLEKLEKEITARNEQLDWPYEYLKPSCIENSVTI
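Hydroperoxide product was detected by ferrous iron/xylenol orange as the 573 to 405 nm absorbance ratio. Arachidonic acid at 40 uM (final) was turned over for 30 min at room temperature by 150 nM human 12hLO, pH 7.0 Hepes buffer, after 15 min compound preincubation.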
G9a inh: blocks human histone lysine methyltransferase G9a; Potency, µM (series often up to 102 µM), without a hit: at the highest dose activity, negative = inhibition, most hits filed as inhibitors; G9a H3K9 monomethylation, AlphaScreen, 2 h; Q96KQ7; 350,000 tested, 8.8% active; further: on the % scale 0 is the no-effect control and ±100 the full control effect; nearly all actives have a fitted effect of over 75% in size
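Enzyme 20 nM + cpd, 15 min RT; add b-H3K9 pep 500 nM / SAM 20 uM; 2 h RT; anti-H3K9me1 Ab 0.5 ug/mL + SA donor / anti-rabbit acceptor beads 20 ug/mL each, 10 min; AlphaScreen read.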
HP1b binding inh: blocks HP1-beta chromodomain binding to methylated histone tails | P83916 | AlphaScreen HP1-beta / biotin-H3K9me3 peptide binding | Potency, µM (doses to about 114 µM), for inactives: top-dose activity change, negative = inhibition, usual class: inhibitors | 390,000 tested, 0.56% active | AID 540317; further: nearly all actives have a fitted effect of over 70% in size
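HP1-beta protein (50 nM final) preincubated 30 min at room temperature with biotinylated H3(1-18)K9me3 peptide (50 nM) in PBS pH 7.4, 0.01% Tween-20, then compound added for 30 min. AlphaScreen streptavidin donor/nickel chelate acceptor beads (10 ug/mL final), 30 min dark, luminescence read.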
The depositor's hits bear a star; i = inactive; ? = inconclusive; nt = no result shown; ! = a repeat was not active; [ ] = remark or other dose. The call rests on the fitted dose curve; in most records, active means well fitted curve in the direction sought with a large enough effect; inconclusive means small, poorly fitted or top-dose-only effect, or another doubt; inactive means no such curve, though single readings can be large; an effect the other way counts as inactive or inconclusive. Potency means the concentration at half of the fitted maximal effect.

SMILES	JMJD2A Tudor	Sfp inh	BAZ2B inh	12-LOX inh	G9a inh	HP1b binding inh
O=C(O)c1nc(NCCc2ccccc2)ncc1Cl	?	8%	-18%	-16%	35µM*	-9%
C=CCCC(=O)Nc1nc(C)c(-c2csc(Nc3ccccc3OC)n2)s1	?	6%	?	-25%	25µM*	-9%
CC(=O)Nc1n[nH]c(S(=O)(=O)Cc2ccc(Cl)cc2Cl)n1	50µM*	0%	?	?	45µM*	-4%
Cc1ccc(S(=O)(=O)Nc2cc3c(C(=O)O)c(C)oc3c3ccccc23)c(C)c1	?	12%	50µM*	?	50µM*	?
CCOC(=O)C1=C(O)/C(=C\c2ccc(CNC(=O)C(=O)Nc3ccc(C)c(C)c3)o2)N=C1C	nt	-26%	-39%	nt	45µM*	nt
CCCCC(=O)Nc1ccc(C(=O)NNC(=O)c2ccc(C)c(Br)c2)cc1	56µM*	9%	-35%	-15%	?	-10%
O=C(Nc1cccc2ccccc12)O[C@@H]1CO[C@H]2[C@@H]1OC[C@@H]2NC(=S)Nc1ccc(Cl)cc1	nt	nt	nt	35µM*	nt	nt
COc1ccc(N2CCN(C(CNC(=O)C(=O)NCC3CCCO3)c3ccco3)CC2)cc1 (stereo unspecified)	-26%	-10%	-2%	-6%	32µM*	-25%
O=C(CC1C(=O)CCCC1=O)c1ccccc1	-9%	?	-34%	-24%	45µM*	38%
O=C1C=C(c2ccccc2)OC2(CCCC2)O1	34%	12%	2%	0%	?	42%
c1ccc(NCC2CCOC2)cc1 (stereo unspecified)	nt	nt	nt	-11%	nt	nt
CC1=CC(C)(C)NC(=S)N1c1ccc(C)c(C)c1	-15%	22%	-16%	?	13%[59 µM]	19%
CCOC(=O)C1CCN(C(=S)Nc2ccccc2)CC1	-2%	-11%	-10%	-4%	nt	24%
O=C(O)Cn1cc(C(=S)N2CCOCC2)c2ccccc21	-18%	50µM*	-14%	10µM*	?	-20%
Cc1ccccc1NC(=O)c1sc2nc3c(cc2c1N)CN(Cc1ccccc1)CC3	0%	nt	-9%	-1%	?	45%
CCOC(=O)c1c(CC(C)C)csc1NC(C)=O	30%	12%	54%	-1%	15%[12.7 µM]	83%
CCOc1cc2[nH]c(=S)n(CCCN3CCOCC3)c(=O)c2cc1OCC	56µM*	-8%	1%	-23%	-47%[12.7 µM]	9%
CCc1ccc(CC)c(-c2csc(N)n2)c1	nt	nt	nt	15%	nt	nt
Cc1ccc2nc(-c3cccc(Br)c3)c(Cc3ccccc3)n2c1	nt	nt	nt	-12%	nt	nt
O=C(NCc1nnc2n1CCCCC2)c1nn(Cc2ccccc2)c(=O)c2ccccc12	nt	nt	nt	40%	nt	nt
O=C1C(C2=NC(C(=O)O)C3C(=O)N(c4ccc(Cl)cc4)C(=O)C23)=C(O)c2ccccc21 (stereo unspecified)	?	0%	6%	4%	nt	30%
N#CC(C(=O)Nc1ccccc1)C(=O)c1ccccc1Cl (stereo unspecified)	nt	nt	nt	60%	nt	nt
Fc1ccc(NC(=S)N2CCCc3ccccc32)cc1	-26%	-20%	?	?	40µM*	-17%
Cc1ccc(N(C(=O)CS(=O)CC(=O)Nc2ccc(F)cc2)C(C)C(=O)NC(C)(C)C)cc1 (stereo unspecified)	2%	1%	0%	-27%	71µM*	15%
CCc1nc(C)c(C(=O)N2C[C@H]3CC[C@@H]2CN(C(=O)c2ccccc2)C3)s1	nt	nt	nt	13%	nt	nt
SMILES	JMJD2A Tudor	Sfp inh	BAZ2B inh	12-LOX inh	G9a inh	HP1b binding inh
COc1ccccc1CCNC(=O)CSc1nnc2ccc(-c3ccncc3)nn12	-4%[11.4 µM]	19%	-29%	93%	50µM*	58%
Cc1ccc(CCN2CC(C(=O)NCCCN(C)Cc3ccccc3)CC2=O)cc1 (stereo unspecified)	-2%	-5%	0%	8%	nt	31%
COc1ccccc1C(=O)N1CCCn2nc(C)c(-c3ccccc3N3CCCC3)c21	nt	nt	nt	231%[176 µM]	nt	nt
CCn1ncc(CN2CCC(C3CCN(C)CC3)C2)c1C (stereo unspecified)	nt	nt	nt	108%	nt	nt
COc1cccc(-c2cc(C(=O)Nc3ccc([N+](=O)[O-])cn3)c3ccccc3n2)c1	-19%	-5%	?	-18%	7.9µM*	6%
Cc1ccccc1CNC(=O)/C=C\C(=O)O	-7%	13%	-4%	?	-8%[59 µM]	25%
Cc1ncccc1C(=O)N1CCC2(CC1)NCCc1c2[nH]c2ccccc12	nt	nt	nt	13%	nt	nt
COc1ccc(Nc2nc(-c3cccc(OC)c3O)nc3ccccc23)cc1	?	-18%	40µM*	?	50µM*	-16%
CCOc1ccc(-c2nc(CSCC(=O)N3CCN(c4cccc(OC)c4)CC3)c(C)o2)cc1	56µM*	-5%	?	0%	?	?
COc1ccc(-c2nnc(SCCC(=O)O)n2-c2ccccc2)cc1	40µM*	23%	-14%	?	?	41%
CC(=O)NN=C(C)C	nt	nt	nt	20%	nt	nt
Cc1ccccc1OCC(=O)NCCC1=CCCCC1	16%	?	82%	5%	-10%	50%
CN(C)CCCN(C(=O)COc1ccc(Cl)cc1)c1nc2cc3c(cc2s1)OCCO3	?	nt	-35%	?	50µM*	-20%
CN1CCCC2(C1)CN(C)c1ccc(C(=O)NCc3cccs3)cc12 (stereo unspecified)	nt	nt	nt	-7%[176 µM]	nt	nt
Cc1c(C2CC(=O)N(c3ccccc3)C2=O)[nH]n(-c2ccccc2)c1=O (stereo unspecified)	-22%	3%	?	0%	35µM*	20%
COc1cc2c(cc1OC)[C@@H]1O[C@](CCCCN3C(=O)c4ccccc4C3=O)(C2)Oc2cc(C)n(-c3ccccc3)c(=O)c21	nt	-3%	9%[22.9 µM]	nt	nt	nt
O=C(Nc1nccs1)c1nc[nH]c1C(=O)N1CCN(c2ccccc2)CC1	32µM*	nt	nt	17%	nt	74%
COC(=O)c1sc(N2C(=O)C(O)=C(C(=O)c3ccc(C)o3)C2c2ccc(F)cc2)nc1C (stereo unspecified)	-36%	?	-5%	-57%	13µM*	5%
COc1ccc(CCN(C)C(=O)C2CCN(Cc3cccc(OC)c3OC)CC2)cc1OC	3.2µM*	-28%	?	?	nt	-16%
O=C(CN1CCCCC1)Nc1ccc(S(=O)(=O)N2CCCCCC2)cc1	-15%	15%	3%	-4%	?	19%
Cc1ccc2c(c1)N(CCCC(=O)Nc1cccc(C(F)(F)F)c1)C(=O)CO2	16µM*!	15%	-4%	?	14%[59 µM]	-16%[57 µM]
COCCNC(=O)c1ccc2c(c1)N(C)C(CC(=O)N(C)CC(C)C)CO2 (stereo unspecified)	nt	nt	nt	-20%	nt	nt
COc1ccc(-c2ccc(CCC(=O)O)n2-c2cc(OC)ccc2OC)cc1	nt	nt	nt	-18%	nt	nt
O=C(CN1CCN(Cc2ccccc2)CC1)N/N=C/C=C/c1ccco1	-23%	22%	3%	3%	?	4%
Cc1ccc(N(CC(=O)N=Nc2c(O)[nH]c3ccccc23)S(C)(=O)=O)c(C)c1	?	5%	-3%	-50%	-7%	-16%
